Test results reported in publication PMC12136788.
Positions count from the first letter of the chain named. Over roughly 24,000 sequences, “enrichment r” has its median near 0.99; the highest 2% begin near 3.7. The sample holds the highest values, similar sequences and a random draw of the others, so the mix is not that of the screen.

T1: UNK ZnF1-3 (human, UniProt Q9C0B0 31-174)
T1 sequence: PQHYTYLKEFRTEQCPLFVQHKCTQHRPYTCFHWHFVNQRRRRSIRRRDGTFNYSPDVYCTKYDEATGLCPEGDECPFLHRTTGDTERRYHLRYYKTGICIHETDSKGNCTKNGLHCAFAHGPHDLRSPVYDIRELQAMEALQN

B1: chr16:45382771:45382772:-_ENSMUSG00000022661_ENSMUST00000163230|mus_mus|mus_mus_mus_hu_True|28_78 (ssRNA)
RNA: GGGAGUUCUACAGUCCGACGAUCCUGGGUCAUGUUAUAAGACAAAUGGACAGGGAGAGCAUGCUUUUCAAAAAAUGUGAGCUAUUGUCUAAGACUAACAAUAUUUACUAAGUGCUAAAAAUAAGUUAAAUGAAUAAGUUAAGACAACAGAGGAUUGAGCAUCA
B2: chr16:45382771:45382772:-_ENSMUSG00000022661_ENSMUST00000163230|mus_mus|mus_mus_mus_hu_True|18_28 (ssRNA)
RNA: B1 RNA with A57G, U66C, A117U, U121A, A123U, G124A, U125A, U126G
B3: chr16:45382771:45382772:-_ENSMUSG00000022661_ENSMUST00000163230|mus_mus|mus_mus_mus_hu_True|28_88 (ssRNA)
RNA: B1 RNA with C50U, A57G, U66C
B4: chr16:45382771:45382772:-_ENSMUSG00000022661_ENSMUST00000163230|mus_mus|mus_mus_mus_hu_True|28_68 (ssRNA)
RNA: B1 RNA with A57G, U66C, C68G, A69U, A73G
B5: chr1:225611761:225611762:-_ENSG00000143815_ENST00000272163|hu_mus|hu_hu_hu_mus_True|78_108 (ssRNA)
RNA: GGGAGUUCUACAGUCCGACGAUCCCAGGCCAUCGACCUCUGACCACUUCACCCUCAGCAAAUUUCCUACUUGGCAUUUUCUAAAAUUAGUCUGGCCGCGCUCCGGCGGGAACUCCAGCCACUCCAGGACAGUCACCAGCAGCCCAACAGAGGAUUGAGCAUCA
B6: 71781198_71781318_2220_CDS_ENSMUSG00000008305_ENSMUST00000030095|mouse|control|control (ssRNA)
RNA: GGGAGUUCUACAGUCCGACGAUCCACGCAGCUCUCGUGGAGGUGCAGCUGGUACUUGUCAGGCUUGUUCACAUGCAGAACUUCCACGUUGCUGCUUUCCAUGCCCACAGCAAGCCACUCCCCAGUUGGGCAAUAUCCCAAAGACAACAGAGGAUUGAGCAUCA
B7: chr3:57561382:57561383:-_ENSG00000168374_ENST00000303436|hu_hu|FALSE|FALSE (ssRNA)
RNA: GGGAGUUCUACAGUCCGACGAUCUAGCAGCACUGCAUCUCUCAAUUCAUCUACCAGAAGCAUUUUCUGCAGCUCAUCUGCUACUUCCUGAAUUCUUUCACGAUCGUUGCUAUCUACCACAAAAAUAAGACCCUGGGUAUUCUGCAACAGAGGAUUGAGCAUCA
B8: chr1:163295886:163295887:+_ENSG00000143228_ENST00000271452|hu_mus|motif|central (ssRNA)
RNA: GGGAGUUCUACAGUCCGACGAUCGGUUUUUGCCAUCUGCUCCUGUUAAUAAUUUAUUGCGAAUAUGAACCACAAGCUCAGCGGCAUUGUAUCUGGGGAAUGACAAAGUUUCCAUUAUGGGAGUCUCCUCCCUGAGUAUUGUUGCAACAGAGGAUUGAGCAUCA
B9: chr6:29525140:29525141:-_ENSMUSG00000012535_ENSMUST00000012679|mus_hu|FALSE|FALSE (ssRNA)
RNA: GGGAGUUCUACAGUCCGACGAUCGUUAGUUUUGUACAAAUGUUCCCCCAGUCGGUACCAAAAGUUAAAUGAAAUUUCUACUACCUCAUAUUGAGGAUGGCCUGCACAGAUAAGCAGCAGCUCCAGAGUUCGAAGGUCCCCAAGCAACAGAGGAUUGAGCAUCA
B10: chr7:155493584:155493585:+_ENSG00000184863_ENST00000401878|hu_mus|FALSE|FALSE (ssRNA)
RNA: GGGAGUUCUACAGUCCGACGAUCAGAAAGUUCCAAAGUUUCUGGAAUGUUCCUUCUCUCUCUAGUUACAUCUGAAAGCCUAAUAAUUGUUCCUUCUUUCCUUUCAGUUUUAAAACGUAAUCGUCCAGAUUCUUCAUCAUCAUCCAACAGAGGAUUGAGCAUCA
B11: chr1:201104638:201104639:-_ENSG00000116857_ENST00000367334|hu_hu|FALSE|FALSE (ssRNA)
RNA: GGGAGUUCUACAGUCCGACGAUCAGAGAUCAGAGACCACAUCCCUCUUCCCUAAUCAAAAUAGCCAAGUACAACAUUUCUAAAGUUAGGGAGAAGGAGGAAAAAUGCCACAGGCUUUUAAAGGGAAGACUGGAACCGAGGGAACAACAGAGGAUUGAGCAUCA
B12: chr1:36770067:36770068:+_ENSG00000054118_ENST00000354618|hu_hu|FALSE|FALSE (ssRNA)
RNA: GGGAGUUCUACAGUCCGACGAUCUCUUUCAAGAAUCAAAGUUUCCCAAAUUAAAUGUUUCUAAUAUUACUACAUAUGCCUAAAAAAAGAAAAAAAAAAAAAAAAAGGAGGGGGCUUUUAAAAUCAGGACAGGGGAAAAGAGAUCAACAGAGGAUUGAGCAUCA
B13: chr19:16212804:16212805:+_ENSG00000167460_ENST00000300933|hu_hu|motif|central (ssRNA)
RNA: GGGAGUUCUACAGUCCGACGAUCAGGAAAUAUGCAAAAGAACAUCACAUCAAGGAUCAAUUAAUUACCAUCUAUUAAUUACGGUAUGUGGGUAAUUAUGACUAUUUCCCAAGCAUUCUACGUUGACUGCUUGAGAAGAUGUUUCAACAGAGGAUUGAGCAUCA
B14: chr1:36770067:36770068:+_ENSG00000054118_ENST00000354618|hu_hu|motif|central (ssRNA)
RNA: B12 RNA with U80G, A81G
B15: chr1:36770067:36770068:+_ENSG00000054118_ENST00000354618|hu_mus|FALSE|FALSE (ssRNA)
RNA: GGGAGUUCUACAGUCCGACGAUCUUAAGAGUCAAAGUUGCCCAAAUUAAAAUCUUUACACUAAUAUUACUAUAUAUCCCCUAAAAAGAAGAAAAAGAAAAAAGGAUUUCUUAAUAAAACUCAGGACAGGAAGAGACUGAAAACCAACAGAGGAUUGAGCAUCA

These binders were tested against T1, UNK ZnF1-3 (assay: nsRBNS (natural sequence RNA bind-n-seq); RBNS binding buffer (assumed for nsRBNS): 25 mM Tris pH 7.5, 150 mM KCl, 3 mM MgCl2, 0.01% Triton X-100, 500 ug/ml BSA, 20 U/ml SUPERase-In, 4 C; UNK is unkempt and MSI1 is Musashi-1; names of the RNAs are library labels; protein concentration not given here; high values mean tight binding).

Binder	binding signal [enrichment R]
B1	12.8
B2	9.98
B3	5.11
B4	6.96
B5	1.33
B6	0.78
B7	0.947
B8	1.12
B9	0.862
B10	0.81
B11	2.05
B12	4.92
B13	0.67
B14	3.96
B15	2.39
